aSyn UTR act = Activators working through SNCA 5'UTR binding (MLPCN). activity score, % (tested at 7.5 µM), hits read low. 7.1% of 300,000 active. AID 1814. alpha-synuclein 5'UTR reporter, activators screen; in the data active = activity score below about -60%
* = called active by the depositor. Only a sample is shown.

SMILES	aSyn UTR act
O=C(c1ccco1)N1CCc2ccccc21	-97.4*
O=C(O)c1ccccc1CSc1nc2ccccc2o1	-114.0*
COc1cc(/C=N/N2CCOCC2)ccc1OCc1ccccc1	-107.4*
Cc1occc1C(=O)Nc1ccc(Br)cc1F	-165.3*
FC(F)(F)c1cnc(COc2ccc(Cl)cc2Cl)c(Cl)c1	-81.8*
Cc1ccnc(NC(=O)/C=C/c2cccs2)c1	-77.0*
C/C(=N\NC(=O)c1ccc([N+](=O)[O-])cc1Cl)c1ccccc1	-148.5*
CNC(=S)Nc1cccc(C(=O)OC)c1	-90.8*
O=C(Cc1nc(=O)c2ccccc2s1)Nc1ccccc1	-105.1*
CCCCC(=O)NC(c1cccs1)c1cc(Cl)c2cccnc2c1O (stereo not drawn)	80.3
O=C(CCN1C(=O)/C(=C\c2ccccc2F)SC1=S)N1CCCCC1	-116.7*
O=C(CSc1nnc(-c2ccco2)n1Cc1ccccc1)c1ccccc1	-104.1*
O=C(OCC(=O)N1CCN(c2ccccc2)CC1)c1ccccc1[N+](=O)[O-]	-141.2*
CCn1c(C)nc2cc(C(=O)N/N=C(\C)c3ccc(OC)cc3O)ccc21	83.9
N#Cc1c(N2CCCC2)nsc1-c1ccccc1	-180.1*
COc1ccccc1-n1cc([C@@H]2C[C@H]3CN(c4ccccc4)C(=O)[C@]34CCCN24)cn1	-361.9*
Cc1cccc(C(=O)Nc2sc(-c3ccccc3)cc2C(=O)O)c1	-180.4*
CC(C)CNC(=O)COCc1cc(-c2ccc3c(c2)OCO3)on1	-76.9*
O=C(Nc1ccc(N2CCCC2)cc1)c1cc2ccccc2o1	-131.1*
Cc1c(Cl)ccc2sc(NC(=O)c3ccco3)nc12	-198.7*
Cc1ccc(N=c2sc(C)c(C)n2C)cc1	-178.0*
Cc1cc(O)ccc1Nc1nc(-c2cccs2)cs1	-101.4*
Cc1cc(C)c2cc(C#N)c(N3CCCN(C(=S)NCCCN(C)C)CC3)nc2c1	95.7
Cc1nc(-c2ccc3c(c2)OCCCO3)cs1	-100.1*
O=C(CSc1ccc2ccccc2n1)c1ccccc1	-125.5*
SMILES	aSyn UTR act
CCOc1ccccc1OCC(=O)N/N=C(\C)Cc1ccc(OC)cc1	86.5
Cc1ccc(/C=N/Nc2nnc(Cl)c3ccccc23)cc1	-156.7*
CCOc1ccc(NC(=O)c2ccccc2CO)cc1	-85.7*
Cc1ccc(Oc2ccc(NC(=O)c3ccco3)cc2)cc1	-123.2*
O=C(Nc1ccccc1)Nc1cccn(Cc2c(F)cccc2Cl)c1=O	-103.1*
O=C(/C=C/c1ccccc1)c1ccccn1	-134.9*
COc1ccc(Nc2nc(-c3cccnc3)cs2)c(OC)c1	-175.2*
O=C(c1ccccc1)c1ccc(N2CCOCC2)c(F)c1	-144.8*
COC(=O)c1sccc1NC(=O)COc1ccc(Cl)cc1Cl	-161.7*
Cc1occc1C(=O)NCCc1cccc(Cl)c1	-81.5*
O=c1c2ccccc2oc2ccc(-c3ccc4[nH]ccc4c3)cc12	-154.1*
CCc1ccc(Nc2n[n+](-c3ccccc3)c(/C=C/c3ccccc3)s2)cc1	-169.2*
COc1cc(/C=N/NC(=O)CN2CCCCC2)ccc1OCc1ccccc1	-136.6*
C#CCSc1nnc(-c2sc(-c3ccccc3)nc2C)n1C	-66.8*
O=C(O)Cc1sc(Nc2ccc(F)cc2)nc1-c1cccs1	-132.4*
Cc1ccc(NC(=O)C2COc3ccccc3O2)c(C)c1 (stereo not drawn)	-110.0*
Oc1cccc(/C=N\Nc2nncc(-c3ccccc3)n2)c1	-210.2*
COCc1cc(CN2CCCC2)c(O)c2ncccc12	59.1
O=C(Nc1ccc(N2CCOCC2)c(Cl)c1)c1ccccc1Cl	-66.0*
COc1nc(NC2CCCCC2)nc(NC(C)(C)C)n1	-69.8*
COc1cc(/C=N/NC(=O)c2cccnc2)ccc1OCC(=O)Nc1ccccc1Cl	-73.0*
COc1ccc(Nc2nccc3c2nnn3C)cc1	-144.2*
CN(C)c1ccc(N=Nc2ccccc2C(=O)OCC(=O)N(C)C2CCCCC2)cc1	-134.8*
CS(=O)(=O)N1N=C(c2ccccc2)CC1c1ccc2nccnc2c1 (stereo not drawn)	-77.3*
COc1ccc(CNC(=S)N/N=C(/C)c2ccccc2)cc1	-107.0*
SMILES	aSyn UTR act
Cc1cccc(NC(=O)Nc2cccc(C#N)c2)n1	-170.3*
O=C(N/N=C/c1ccc(OCc2ccccc2)cc1)c1ccco1	-103.0*
Cc1ccc(O)c(-c2cc(-c3cccc(Br)c3)n[nH]2)c1	-97.5*
Cc1ccsc1C(=O)NCCc1nnc2ccccn12	-77.9*
COc1cc(NC(=O)CN2CCC(C)CC2)c(C)cc1[N+](=O)[O-]	-81.7*
CCCCn1c(/C=N/Nc2nc3ccccc3[nH]2)nc2ccccc21	-432.6*
CCN(CC)CCn1c(=O)n(-c2ccc(Cl)cc2)c(=O)c2c3c(sc21)CN(C)CC3	-66.5*
COc1cccc(-n2cnc3sc(-c4ccccc4)cc3c2=O)c1	-183.9*
O=C(O)CCCN1C(=O)/C(=C\c2ccco2)SC1=S	-141.5*
Cn1nnnc1SCC(=O)Nc1nc2c(s1)CCCC2	-102.0*
COc1cccc(/C=C/C(=O)c2ccc3c(c2)OCCO3)c1OC	-306.9*
CC(=O)c1ccc(NC(=S)NCCc2cccc(Cl)c2)cc1	-178.7*
Nc1ccccc1C#Cc1ccccc1	-162.2*
CCN(CC)c1ccc(C(=S)NC2CCCCC2)cc1	-64.0*
CN(Cc1nc(-c2cccc(Cl)c2)no1)C1CCOCC1	-121.0*
Cc1ccnc(NC(=O)Nc2cccc(F)c2)n1	-115.4*
N#C/C(=C(/O)c1ccco1)c1nc2ccccc2s1	-127.8*
Cc1cc(N2CCCC2)nc(-c2ccccc2O)n1	-61.7*
CC(C)(C)c1ccc(-c2nnc(N)s2)cc1	-65.0*
Cc1cc(CN(C)C(=O)c2cc(COc3ccc(F)cc3Cl)on2)n[nH]1	-75.1*
CN(Cc1ccccc1)C(=O)c1ccc([N+](=O)[O-])o1	-84.4*
Cc1cc(-c2ccccc2)n(-c2ccccc2)n1	-83.5*
Cc1ccccc1OCCOc1cccc(/C=N/NC(=O)Cc2nnc(N)s2)c1	-84.2*
CN(c1cccc(NC(=O)COc2ccc(Cl)cc2Cl)c1)S(C)(=O)=O	-131.1*
Cc1ccc(/C=N/N=C/c2ccc(C)cc2)cc1	-110.1*
SMILES	aSyn UTR act
CCCCn1nnc(NC(=S)NC(=O)c2cccs2)n1	-114.1*
Cc1cccc(Nc2nnc(SCC(=O)Nc3cccc(S(=O)(=O)N4CCCCC4)c3)s2)c1	-151.6*
COc1ccc2cc1Oc1ccc(cc1)CC1c3c(cc(OC)c4c3Oc3cc5c(cc3O4)CCNC5C2)CCN1C (stereo not drawn)	114.2
Cc1cccc(C(=O)Nc2nnc(SCC(=O)NCc3ccco3)s2)c1	-100.9*
COc1ccc(/C=C2\CCCC(C(=O)C(F)(F)F)=C2O)cc1	-67.2*
CCOC(=O)c1c(C)nc(-c2ccccc2)nc1NC(=O)CC	-87.3*
N=C1CCCN1CC(=O)c1ccc(Br)cc1	-87.5*
Cc1cc(-c2nnc(SCC(=O)Nc3ccccc3C(F)(F)F)o2)c(C)n1-c1ccccc1	-68.7*
c1ccc(-n2ncc3c(N4CCC5(CC4)OCCO5)ncnc32)cc1	-223.3*
CCOC(=O)c1ccc(Nc2cc(C)nc(-c3ccccc3)n2)cc1	-213.4*
c1ccc(N2CCN(c3nc4cc5c(cc4s3)OCO5)CC2)cc1	-142.4*
CC1CCCCN1Cc1c(O)ccc2c(=O)c(-c3ccc(Cl)cc3)coc12 (stereo not drawn)	-68.3*
O=C(/C=C/c1cccc(Cl)c1)c1ccc([N+](=O)[O-])o1	91.2
